TEAD-YAP inh = TEAD-YAP interaction inhibition. HEK-TIYL cells, TEAD-Gal4/YAP UAS-luciferase luminescence. inhibition, % at 9.12 µM. hit rate 1.4% among 640,000; in the data active = inhibition above about 32%;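 note: 0% = median of test compound wells and 100% = reference inhibitor wells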
FBW7 activator = activators of human E3 ligase FBW7; Q969H0; AlphaScreen FBW7–phospho-cyclin E peptide binding, activator screen; normalized activity (activation), % at 26.1 µM; hit rate 0.13% among 650,000; in the data active = normalized activity above about 1.9%;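 note: purified mutant Fbw7 with reduced substrate affinity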
MITF inh = blocks human microphthalmia-associated transcription factor; inhibition, % at 2.6 µM; O75030; AID 1259374; hit rate 0.91% among 650,000; AlphaScreen MITF homodimerization, bead proximity signal; in the data active = inhibition above about 50%;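 note: 0% = vehicle wells with protein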
GPR151 ag = activators of human GPR151 | activation, % at 11.2 µM | hit rate 1% among 650,000 | PathHunter beta-arrestin GPR151 cells, luminescence | AID 1508602; in the data active = activation above about 4.9%;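 note: 0% = median of compound wells and 100% = cells with positive control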
GPR151 confirm = human GPR151 activation, confirmation screen; 6,700 tested, under 10 active; shares compounds with GPR151 ag; GPR151 PathHunter beta-arrestin cells, luminescence, 90 min; % of EA-reagent control over plate median; activation, % at 11.2 µM;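 active = mean percent activation across replicates above the confirmation screen cutoff of 4.91%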
GPR119 counter = GPR119 activation, counter-screen for GPR151 activators. AID 1508611. activation, % at 11.2 µM. GPR119 PathHunter beta-arrestin cells, luminescence, 90 min; 0 = compound-well median, 100 = enzyme-acceptor control. shares compounds with GPR151 ag. hit rate 0.3% among 6,700;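 active = mean percent activation in the counterscreen above 29.09%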;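 note: counterscreen on off-target GPR119 to flag nonselective hits from the GPR151 activator screen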
Target sequence (Q8TDV5 whole entry, looked up): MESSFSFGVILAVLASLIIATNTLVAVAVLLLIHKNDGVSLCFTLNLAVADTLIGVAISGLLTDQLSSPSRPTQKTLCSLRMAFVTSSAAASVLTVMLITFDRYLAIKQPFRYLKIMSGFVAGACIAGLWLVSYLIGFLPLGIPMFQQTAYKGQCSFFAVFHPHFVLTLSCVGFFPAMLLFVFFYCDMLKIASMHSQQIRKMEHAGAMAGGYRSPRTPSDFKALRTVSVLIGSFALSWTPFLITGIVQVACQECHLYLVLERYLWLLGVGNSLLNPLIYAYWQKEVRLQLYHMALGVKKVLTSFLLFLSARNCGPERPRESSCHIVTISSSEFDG
* hit, by the source's call; x = no result shown; ! = a repeat was not active. Rows were chosen to be rich in hits. Some 3.5% of all compounds tested hit in one or more screens of this group.

SMILES	TEAD-YAP inh	FBW7 activator	MITF inh	GPR151 ag	GPR151 confirm	GPR119 counter
COc1cc(/C=C2/N=C(c3ccccc3)NC2=O)cc(OC)c1OC	3	0	2	5.4*	0	2
Cc1ccc(C(=O)NC2CCCC2)cc1N1CCCC1=O	-8	0	7	-1	x	x
Cc1cc(C)n(CCNCc2cc3cc4c(cc3n(CCN3CCCCC3)c2=O)CCC4)n1	6	0	-8	0	x	x
O=C(OCc1ccccc1)/C(=C/c1c[nH]c2ccccc12)[N+](=O)[O-]	8	0	13	5.5*	-1	-2
COc1ccc(Cl)cc1C(=O)N1CCCC1	2	0	-6	0	x	x
CSc1nc(N)nc(SC(C(=O)O)c2ccccc2)c1C#N (stereo not drawn)	7	0	-6	8.6*	0	13
Cc1oc(-c2ccccc2)nc1C(=O)O	2	0	-6	5.0*	1	-2
COc1cc(OC)cc(C(=O)N2CCN(C3CCC(c4ccccc4)CC3)CC2)c1 (stereo not drawn)	13	1	34	-1	x	x
COc1ccc(CN2CCN(Cc3ccc(OC)c(OC)c3OC)CC2)cc1OC	16	0	48	5.9*	0	6
COc1ccc(C(=O)Nc2ccc(-c3csc(C)n3)cc2)c(OC)c1	-31	0	-10	-1	x	x
Cc1ccc(C2C(C(=O)c3ccco3)=C(O)C(=O)N2CCN(C)C)o1 (stereo not drawn)	0	0	-6	0	x	x
C/C(CCc1ccccc1)=N/Nc1ccc([N+](=O)[O-])cc1	1	0	8	8.0*	0	-5
O=C(NC1(C(F)(F)F)NC(=O)N(Cc2ccco2)C1=O)c1ccc(Cl)cc1 (stereo not drawn)	3	0	-4	0	x	x
CCOc1ccc(-c2n[nH]c(C)c2Oc2ccc(F)cc2)c(O)c1	1	0	-4	4.9*	0	-10
Clc1ccc(C2CN3CCSC3=N2)cc1 (stereo not drawn)	-2	0	37	0	x	x
COc1ccc(/C=N/NC(=O)C(C)SCc2ccccc2)cc1 (stereo not drawn)	4	0	10	0	x	x
O=C1c2ccccc2C(=O)N1CCN1CCCC2(C1)Nc1ccccc1-n1cccc12 (stereo not drawn)	-4	0	7	0	x	x
COc1ccc(/C(O)=C2/C(=O)C(=O)N(CCCO)C2c2cccc(Cl)c2)cc1F (stereo not drawn)	4	0	1	6.8*	1	12
Cc1cc(OCC(=O)Nc2cccnc2)cc(C)c1Br	3	0	5	-2	x	x
Cc1ccc(-c2ccc(CN3CCN(C)C(CCO)C3)cc2)o1 (stereo not drawn)	-15	0	3	2	x	x
CC(C(=O)O)c1ccc(CC2CCCC2=O)cc1 (stereo not drawn)	4	0	4	6.7*!	0	1
COc1ccccc1-c1nc(S(=O)(=O)c2ccc(Cl)cc2)c(N2CCOCC2)o1	8	0	12	0	x	x
COc1ccc(CC(=O)Nc2ccc(C)c(C)c2)cc1OC	8	0	2	1	x	x
O=C1N2CN(C(c3ccccc3)c3ccccc3)CN=C2SC1(CO)CO	5	0	17	7.7*	-1	-6
NS(=O)(=O)c1ccc(NC(=S)NCc2ccc3c(c2)OCO3)cc1	-2	0	-12	9.1*	0	2
SMILES	TEAD-YAP inh	FBW7 activator	MITF inh	GPR151 ag	GPR151 confirm	GPR119 counter
O=C(Nc1ccc2c(c1)OCCO2)Nc1nnc(N2CCCC2)s1	-19	0	1	5.7*	0	-1
CCOC(=O)C1(Cc2ccc(Cl)cc2)CCN(CCC(C)O)CC1 (stereo not drawn)	6	0	15	5.0*	0	-11
COc1cccc(C(=O)N2CCN(C(=O)c3cccc(Cl)c3)CC2)c1	16	0	22	0	x	x
O=C(Cn1[nH]c(=O)c2ccccc2c1=O)Nc1cccnc1	1	0	-14	19*	1	-4
Cc1cc(C)nc(SCC(=O)Nc2nc3ccccc3s2)n1	-4	0	-5	-1	x	x
CC(=O)N1CCN(Cc2ccccc2)CC1C(=O)NCc1ccccc1 (stereo not drawn)	-2	0	5	5.5*	1	-7
COc1ccc(CN(C)CC(=O)Nc2ccc(C(N)=O)cc2)c(OC)c1OC	1	0	-5	5.0*	1	12
CC(C)(C)C(=O)/C=C(\N)Cc1ccccc1	8	0	-6	8.1*	-1	-1
O=C(NS(=O)(=O)c1ccccc1)c1ccccc1O	2	0	-11	5.6*	0	-5
CC[C@@H]1NC(=O)[C@@H]2C[C@H](NC(=O)c3cccc(F)c3F)CN2C1=O	9	0	6	9.7*	0	5
CC(=O)Nc1nnc(SCC(=O)N2CCN(c3ccccc3)CC2)s1	6	0	-13	-1	x	x
O=C1CCC/C(=N\NC(=O)c2cc(-c3ccncc3)nc3ccccc23)C1	26	0	-5	2	x	x
COc1ccc(CNC(CC(=O)c2ccc(F)cc2)C(=O)O)cc1 (stereo not drawn)	4	0	-10	-1	x	x
Cc1ccc(-c2cc(C(F)(F)F)n3ncc(C(=O)OC(C)C)c3n2)cc1	9	0	-5	5.4*	0	13
Cc1ccc(OC(=O)c2ccc3c(c2)C(=O)N(c2ccccc2)C3=O)cc1	-6	0	-4	-1	x	x
Cc1cccn2cc(-c3c[nH]c4ccccc34)nc12	-46	0	1	1	x	x
O=C1CCCN1CCCNc1nc(-c2ccccc2)nc2c1ncn2-c1ccsc1	30	0	10	1	x	x
O=C(Nc1cnc2cnc(-c3ccccc3F)cn12)c1ccncc1	15	0	21	1	x	x
COC(=O)c1cc(OC)c(OC)cc1NC(=O)c1cc(C)ccc1C	-1	0	-3	0	x	x
O=C(CN1C(=O)/C(=C\c2cccc(Cl)c2)Sc2ccccc21)NCc1cccnc1	-7	0	6	0	x	x
COC(=O)CN1C(=O)S/C(=C/c2cccc([N+](=O)[O-])c2O)C1=O	4	0	14	5.3*	0	-12
CCOc1ccc(CCNS(=O)(=O)c2ccc3c(c2)OCCN3C(C)=O)cc1OCC	4	1	10	5.2*	0	-7
CC(O)c1nc2ccccc2n1Cc1cccc(Cl)c1 (stereo not drawn)	7	0	-8	5.2*	1	9
O=C(N/N=C/c1ccncc1)c1sc2cc(F)ccc2c1Cl	-5	0	-4	-1	x	x
CCOc1ccc(NC(=O)CN2C(=O)C(CC)SC(CC)C2=O)cc1 (stereo not drawn)	14	0	7	5.1*	1	8

High-throughput results: PubChem, The Scripps Research Institute Molecular Screening Center
